# KB-V1 MDR tox – qHTS assay for MDR1-selective chemotherapeutics: Primary screen using the drug-selected MDR subline cells KB-V1; KB-V1 MDR cells viability, CellTiter-Glo, 72 h; Potency, µM (series often up to 46.1 µM), hits mostly cytotoxic; actives 3.4% (n = 400,000); further: on the % scale 0 is the no-effect control and ±100 the full control effect; nearly all actives have a fitted effect of over 60% in size
#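 Compound-treated KB-V1 multidrug-resistant cells, 72 h, 37 degrees C; viability by CellTiter-Glo. Fitted qHTS curves give the values.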
# PTAP TSG101 blk – qHTS Assay for Iinhibitors of HIV-1 Budding by Blocking the Interaction of PTAP/TSG101; Tumor susceptibility gene 101 protein (Homo sapiens), Q99816; Fluorescence polarization, FITC-PTAP peptide / Tsg101 binding; Potency, µM (series often up to 115 µM), for the others: at the top dose activity change, negative = inhibition, hits mostly inhibitors; 340,000 tested, under 10 active; AID 493005, 2010; active means well fitted inhibition curve with a large enough effect in the main read-out, with a control signal flat, not every such curve was filed as active; inconclusive means small, poorly fitted or top-dose-only effect, or effect the other way, or a change in a side signal; inactive means no such curve, though single readings can be large or run the other way; further: % of control where 0% means no effect
# Target sequence (Q99816 whole entry, looked up): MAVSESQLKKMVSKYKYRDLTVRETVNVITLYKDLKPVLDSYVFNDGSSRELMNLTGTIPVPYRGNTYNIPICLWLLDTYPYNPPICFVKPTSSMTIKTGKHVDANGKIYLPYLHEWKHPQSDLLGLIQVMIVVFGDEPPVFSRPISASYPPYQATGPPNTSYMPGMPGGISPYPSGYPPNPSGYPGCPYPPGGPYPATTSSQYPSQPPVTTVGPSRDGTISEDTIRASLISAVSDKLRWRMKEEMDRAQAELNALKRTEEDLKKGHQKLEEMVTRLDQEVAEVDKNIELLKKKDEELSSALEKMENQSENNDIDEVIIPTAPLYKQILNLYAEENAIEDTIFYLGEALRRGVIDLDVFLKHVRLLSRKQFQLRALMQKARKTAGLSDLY
#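 Steps: Tsg101 binding domain dispensed (10 uM final), compounds pinned in DMSO, FITC-labeled PTAP-motif peptide added (50 nM final); after 20 min binding at room temperature, polarization measured.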
# SW480 rereplic – A quantitative high throughput screen for small molecules that induce DNA re-replication in SW480 colon adenocarcinoma cells | SW480 DNA re-replication, Hoechst DNA content imaging, 48 h | Potency, µM (titrated, usually from 46.1 µM), for the others: at the highest dose re-replication activation, most hits filed as activators | actives 1.8% (n = 340,000) | AID 624297, 2012; further: % of control where 0% means no effect; nearly all actives have a fitted effect of over 55% in size
#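 Image-based read-out: total Hoechst fluorescence of nuclei (405 nm excitation, 500-530 nm emission), with hits raising the fraction of high-intensity nuclei. SW480 colon cells incubated 48 hr with compounds at 37 C.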
# PINK1 modulator – A Quantitative High throughput Screen to Identify Chemical Modulators of PINK1 Expression | Potency, µM (highest dose often 76.6 µM), for the others: at the highest dose activation (PINK1 increase), hits mostly activators | PINK1 immunofluorescence, high-content cytometry, 24 h | actives 0.2% (n = 410,000); active means well fitted activation curve with a large enough effect; inconclusive means small, poorly fitted or top-dose-only effect; cell line not stated here; further: % of control where 0% means no effect; nearly all actives have a fitted effect of over 65% in size
#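 Cells are seeded, rested 12 hours, then given compound at five concentrations or DMSO for 24 hours. After fixation, blocking and antibody staining, PINK1 amount and mitochondrial localization are scored; CCCP serves as control.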
# MCF10A rerep – A quantitative high throughput screen for small molecules that induce DNA re-replication in MCF 10a normal breast cells. MCF 10A DNA re-replication, Hoechst nuclear intensity, 48 h. Potency, µM (doses to about 46.1 µM), without a hit: at the highest dose activity, positive = re-replication, most hits filed as activators. actives 2.9% (n = 350,000); further: % of control where 0% means no effect; nearly all actives have a fitted effect of over 50% in size
# KB-3-1 tox – qHTS assay for MDR1-selective chemotherapeutics: Primary screen using the parental adenocarcinoma cell KB-3-1. KB-3-1 viability, CellTiter-Glo ATP luminescence, 72 h. Potency, µM (titrated, usually from 46.1 µM), usual class: cytotoxic. actives 1.4% (n = 400,000); further: on the % scale 0 is the no-effect control and ±100 the full control effect; nearly all actives have a fitted effect of over 60% in size
#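 Screening of KB-3-1 cells (DMEM, 10% FBS, phenol-red free) ran from lowest to highest compound concentration; after 72 h at 37 °C viability was read luminescently and curves fitted.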
# * hit, by the source's call; i = inactive; ? = inconclusive; · = no result shown; ! = not confirmed by another sample; [ ] = remark or other dose. Compounds with a hit are over-represented: about 6.8% of the library has one in this group of screens. Unless noted, the call rests on the fitted dose curve; in most records, active means well fitted curve in the direction sought with a large enough effect; inconclusive means small, poorly fitted or top-dose-only effect, or another doubt; inactive means no such curve, though single readings can be large; an effect the other way counts as inactive or inconclusive. Potency means the concentration at half of the fitted maximal effect.
SMILES,KB-V1 MDR tox,PTAP TSG101 blk,SW480 rereplic,PINK1 modulator,MCF10A rerep,KB-3-1 tox
Cc1ccc(CCNC(=O)c2cn(C)c3ccc(S(=O)(=O)N(C)C4CCCCC4)cc3c2=O)cc1,i,·,·,0.5%,·,i
CCOC(=O)c1cnc2ccc(OCC)cc2c1NCc1ccccc1,1.84µM*,1.1%,-2.3%,?,20.6µM*,?
O=C(COc1ccc(F)cc1)N(c1ccccn1)C1CCCCC1,20.6µM*,-1.7%,-73.4%,1.0%,11.4%,i
Oc1ccc(Br)cc1-c1cc(-c2ccccc2)n[nH]1,i,-2.2%,?,4.0%,?,i
CCOc1c(OC(C)=O)ccc(/C=C/c2ccc3cccc(OC)c3n2)c1[N+](=O)[O-],16.4µM*,-0.4%,?,10.8%,16.5%,i
COc1ccc(-c2cc(C(F)(F)F)n3nc(C(=O)NCCCN4CCOCC4)cc3n2)cc1,i,-0.3%,8.2µM*,-0.6%,?,i
Cc1ccccc1NC(=O)c1ccc(F)c(S(=O)(=O)N(C)Cc2ccccc2)c1,·,·,·,2.1%,·,·
COc1ccc(OCc2cc(C(=O)NCCc3ccccc3)no2)c(Cl)c1,?,-5.8%,20.6µM*,9.2%,18.4µM*,?
CC(=O)c1cccc(N2C(=O)C3C4CCC(C4=C(C)C)C3C2=O)c1 (stereo not drawn),18.4µM*,-1.1%,-110.6%,-1.9%,-29.9%,i
COc1cc(Cl)c(C)cc1NC(=O)c1cc(S(=O)(=O)N2CCCC2)ccc1F,i,·,·,1.2%,·,i
Cc1ccc2nc(SCC(=O)N3CCC4(CC3)CC4C(=O)Nc3ccc(F)c(F)c3)[nH]c2c1 (stereo not drawn),·,·,·,-0.4%,·,·
Cc1cc(C)cc(C(=O)N(c2ccccn2)C(C)c2ccco2)c1 (stereo not drawn),13µM*,-6.9%,0.4%,0.3%[38.3 µM],14.0%,i
COc1ccc2c(c1)OC[C@H]1[C@H]2N2C(=O)c3ccc(C)cc3NC(=O)[C@@]2(C)[C@H]1c1ccccc1,i,1.7%,14.1%,4.5%,27.2%,i
COc1ccc(C(C[N+](=O)[O-])c2c(-c3ccccc3)cc3ccccn23)cc1OC (stereo not drawn),i,-1.8%,?,8.9%,20.6µM*,i
CN1CCN(Cc2c(O)ccc3cc(-c4ccccn4)c(=O)oc23)CC1,?,-8.1%,9.2µM*,0.3%,23.1µM*,i
c1ccc(CNc2ncnc3ccccc23)cc1,8.2µM*!,-2.0%,-0.2%,-2.1%,7.3%,?
CCn1ccnc1CN1CCc2c([nH]c3ccccc23)C1CC(C)C (stereo not drawn),?,0.7%,-1.2%,0.8%,11.4%,i
CCOc1ccc(C(=O)c2oc3ccccc3c2NC(=O)c2cc(-c3ccc(C)cc3)on2)cc1,i,·,·,-1.1%,·,i
COCCN1C(=O)N(c2ccc(OC)cc2)C(=O)C1CC(=O)Nc1cccc(F)c1 (stereo not drawn),i,-0.1%,-13.4%,1.5%,0.92µM*,i
COc1ccc(NC(=O)Cn2c(=O)n(Cc3nc(-c4ccccc4)no3)c(=O)c3ccccc32)cc1Cl,i,·,·,1.2%,·,i
COc1ccc(CN(CCC(c2ccccc2)c2ccc(OC(C)C)cc2)C(=O)CCl)cc1OC (stereo not drawn),8.2µM*,-2.4%,3.66µM*,-2.7%,4.61µM*,10.3µM*
Cc1ccc2oc(C(=O)NCC(c3ccc(Cl)cc3)N3CCOCC3)c(C)c2c1 (stereo not drawn),i,·,·,0.4%,·,i
CCOC(=O)c1c(NC(=O)C(C)N2CCN(C(=O)c3ccco3)CC2)sc2c1CCCC2 (stereo not drawn),?,2.4%,21.5%,11.8%,14.6µM*,?
Cc1ccc(S(=O)(=O)N2CCC(=O)N(C(COCc3cccc(C)c3)Cc3ccccc3)CC2)cc1 (stereo not drawn),i,-3.5%,?,2.1%,8.2µM*,i
Cc1ccc(-n2ncc3c(NCc4ccccc4)ncnc32)cc1Cl,i,·,·,4.4%,·,i
SMILES,KB-V1 MDR tox,PTAP TSG101 blk,SW480 rereplic,PINK1 modulator,MCF10A rerep,KB-3-1 tox
CCN(CC)C1CCN(C(=O)c2cnn(-c3nccc(-c4ccccc4OC)n3)c2-c2ccco2)C1 (stereo not drawn),·,·,·,0.4%,·,·
COc1ccc(CNC(=O)CCc2cn(Cc3cc(C)ccc3C)c3ccccc23)cc1OC,·,·,·,-0.4%,·,·
Cc1ccc(C(=O)Nc2c(C(=O)NCc3ccc(Cl)cc3)sc3nc(C)cc(C)c23)cc1,·,·,·,1.2%,·,·
COc1ccc(Br)cc1CNC(=O)C(C)n1nc(C)n2c(cc3occc32)c1=O (stereo not drawn),·,·,·,-0.3%,·,·
Cc1ccc(-n2c3nc(=O)[nH]c(=O)c-3cc3c(C)nn(-c4ccccc4)c32)cc1C,i,·,·,-0.2%,·,i
CCCC(=O)Nc1ccc(C(=O)NCCc2ccc(F)cc2)cc1,14.6µM*,-1.7%,5.3%,1.6%,-2.5%,i
COc1ccccc1C(=O)N[C@@H]1c2ccccc2C2(CCN(Cc3cccnc3)CC2)[C@H]1O,·,·,·,-0.1%,·,·
CSc1ccc(CN(C)Cc2nc3cc(C(F)(F)F)ccc3c(=O)[nH]2)cc1,23.1µM*,-1.1%,-9.6%,1.3%,15.2%,i
O=C(O)c1ccc(NC(=O)c2cccc(N3C(=O)C4C5CCC(C5)C4C3=O)c2)cc1 (stereo not drawn),?,0.0%,137.3%,-1.8%,-7.6%,i
COc1ccc(NC(=O)CSc2nc(C)c3c(c2C#N)CCCC3)cc1,4.61µM*,-1.7%,11.8%,54.4%[38.3 µM],11.9%,i
Cc1ccccc1-n1cc(CNC(=O)CN2Cc3ccccc3OC(C)C2)cn1 (stereo not drawn),·,·,·,0.7%,·,·
CSc1cccc(NC(=O)/C=C/c2cccc(Cl)c2)c1,18.4µM*,-4.3%,-60.3%,?,9.8%,?
CC(NC(=O)CSc1nc(C2CC2)n(-c2ccccc2)n1)c1ccco1 (stereo not drawn),13µM*,-4.7%,-2.9%,1.5%,6.4%,i
Cc1cccc(C2=NN(c3ccc(Br)cc3)[C@@H](C(=O)N3CCOC3=O)[C@@H]2c2ccc([N+](=O)[O-])cc2)c1,i,-5.0%,-1.2%,-0.9%,-19.3%,i
Cc1ccc(NC(=O)C2(C)CCN2C(=O)c2ccccc2CCc2ccccc2)cc1C (stereo not drawn),?,·,·,1.4%,·,?
CCN(CC)c1ccc(/C=N/NC(=O)C(O)(c2ccccc2)c2ccccc2)o1,·,·,?,·,7.31µM*,·
Cc1cc(OCC(=O)Nc2ccccc2F)nc(C(C)C)n1,i,-2.4%,-3.8%,3.7%[38.3 µM],-1.6%,i
Cc1ccccc1N1CCN(CCC(=O)Nc2ccc(F)cc2)CC1,18.4µM*,-0.9%,18.4%,8.7%,1.7%,?

# Source: PubChem BioAssay
